According to PubChem BioAssay (Tox21):
Activity calls are given as the source filed them. Entries that show only a call come without a potency. Calls follow the shape of the dose curve; as a rule, active = well fitted curve in the direction sought with a large enough effect in the repeat runs; inconclusive = weak or mixed curves; inactive = flat fitted curve, though single readings scatter.

Experiment: qHTS assay to test for compound auto fluorescence at 460 nm (blue) in HepG2 cells (AID 720687)
Details: autofluorescence 405/460 nm, 1 h; series mostly up to 91.3 µM
Text: U.S. Tox21 Program National Center for Advancing Translational Sciences [NCATS] NIH Chemical Genomics Center [NCGC] U.S. Environmental Protection Agency [EPA] National Institutes of Environmental Health Sciences [NIEHS] National Toxicology Program [NTP] U.S. Food and Drug Administration [FDA] Tox21 Assay Overview: Compound auto fluorescence often interferes with screening of the compound library against various biological targets and signaling pathways. Some of these compounds may have fluorophoric properties. Such properties may interfere with the assay outputs resulting in false positives and/or negatives. To decrease such complications and ensure the compound activities are relevant in terms of biological response, the Tox21 10K compound library was screened for auto fluorescence. From the fluorophores used as reporter signals in our screening assays, the auto fluorescence equivalencies of compounds against three fluorophores have been evaluated: Triamterene, Fluorescein and Rose Bengal sodium for blue, green and red fluorescence, respectively. The fluorescence intensities were measured using Excitation/Emission wavelengths at 405/460nm, 485/535nm and 540/590nm for blue, green and red labels, respectively. This assay includes the blue fluorescence data.
Tox21 Assay Protocol Summary: 2,000 HepG2 cells in 5 uL of culture medium (MEM containing 10% FBS) per well were dispensed into black wall/clear bottom 1536-well plates using a Multidrop Combi Dispenser (ThermoFisher Scientific, Waltham, MA). The assay plates were incubated overnight at 37 C to allow cell attachment to the well bottom, followed by the transfer of 23 nL compound or DMSO vehicle by a pintool work station (Kalypsys , San Diego, CA). After the assay plates were incubated for 1 hr at 37 C and 5% CO2, fluorescence intensities in the assay plates were measured by an Envision (PerkinElmer, Shelton, CT) plate reader using three labels for measuring blue, green and red fluorescence at […] 460, 535 and 590 nm respectively.

Row | SMILES | Potency
1 | CC(Cc1ccc(OCC(=O)O)cc1)NCC(O)c1csc(C(F)(F)F)n1 (stereo not given) | inactive
2 | CN(C)c1ccc(N)cc1 | inactive
3 | CC(=O)[O-].CC(=O)[O-].[Co+2] | inactive
4 | CN(C)CCc1c[nH]c2ccccc12 | inactive
5 | CCOP(=S)(OCC)SC(CCl)N1C(=O)c2ccccc2C1=O (stereo not given) | inactive
6 | CNC(=O)Oc1cc(C)cc(C(C)C)c1 | inactive
7 | O=S(=O)(NS(=O)(=O)C(F)(F)F)C(F)(F)F | inactive
8 | CCCCON=O | inactive
9 | O=C(NC(=O)c1c(F)cccc1F)Nc1ccc(Oc2ccc(C(F)(F)F)cc2Cl)cc1F | inactive
10 | O=C(O)[C@H](O)[C@@H](O)C(=O)O | inactive
11 | CC1=C2C[C@H]3[C@@H](CC=C4C[C@@H](O)CC[C@@]43C)[C@@H]2CC[C@]12O[C@@H]1C[C@H](C)CN[C@H]1[C@H]2C | inactive
12 | O=C(O)CCCCCCNC1c2ccccc2CCc2ccccc21 | inactive
13 | O.O.O.O.O.O.O.O=S(=O)([O-])[O-].[Co+2] | inactive
14 | [O-][Cl+3]([O-])([O-])O | inactive
15 | Cc1ccn2nc(S(=O)(=O)Nc3c(F)cccc3F)nc2n1 | inactive
16 | c1cc[n+]2c(c1)-c1cccc[n+]1CC2 | inactive
17 | CC(=O)C(Cl)C(=O)N(C)C (stereo not given) | inactive
18 | CC[C@H](C)[C@H]1O[C@]2(C=C[C@@H]1C)C[C@@H]1C[C@@H](C/C=C(\C)[C@@H](O[C@H]3C[C@H](OC)[C@@H](O[C@H]4C[C@H](OC)[C@@H](NC)[C@H](C)O4)[C@H](C)O3)[C@@H](C)/C=C/C=C3\CO[C@@H]4[C@H](O)C(C)=C[C@@H](C(=O)O1)[C@]34O)O2 | inactive
19 | CCN1CCC2(CC1)COc1cc3c(cc12)N(C(=O)c1ccc(-c2ccc(-c4nnc(C)o4)cc2C)cc1)CC3 | inactive
20 | CN | inactive

Row | SMILES | Potency
21 | C#CC1(O)CCCCC1 | inactive
22 | CSC(C)(C)/C=N/O | inactive
23 | ClC(Cl)C(Cl)(Cl)Cl | inactive
24 | CC1(C)[C@H](/C=C2\CCSC2=O)[C@@H]1C(=O)OCc1coc(Cc2ccccc2)c1 | inactive
25 | COC(=O)c1ccccc1S(=O)(=O)NC(=O)Nc1nc(C)nc(OC)n1 | inactive
26 | [Cl-].[Cl-].[Sn+2] | inactive
27 | O=[N+]([O-])c1ccc(CCl)cc1 | inactive
28 | CCOP(=O)(Sc1ccccc1)Sc1ccccc1 | inactive
29 | CCC[CH2][Sn]([CH2]CCC)([CH2]CCC)[CH2]CCC | inactive
30 | C#CCC1=C(C)C(OC(=O)C2C(C=C(C)C)C2(C)C)CC1=O (stereo not given) | inactive
31 | CC(=O)[O-].CC(=O)[O-].CC(=O)[O-].[Cr+3] | inactive
32 | O=c1c2ccccc2c(=O)c2c1cc(Cl)c1[nH]c3c([nH]c12)c(Cl)cc1c(=O)c2ccccc2c(=O)c13 | inactive
33 | C[N+]1(C)[C@@H]2CC[C@H]1CC(OC(=O)C(CO)c1ccccc1)C2 (stereo not given in full) | inactive
34 | COC(=O)C(C)N(C(=O)c1ccco1)c1c(C)cccc1C (stereo not given) | inactive
35 | CC(C)N(C(=O)SC/C(Cl)=C/Cl)C(C)C | inactive
36 | ClSC(Cl)(Cl)Cl | inactive
37 | Cc1ccccc1OP(=O)(Oc1ccccc1C)Oc1ccccc1C | inactive
38 | CN/C(=N\[N+](=O)[O-])NCc1cnc(Cl)s1 | inactive
39 | CCO/N=C(\CC)C1=C(O)CC(c2c(C)cc(C)cc2C)CC1=O (stereo not given) | inactive
40 | O=[N+]([O-])[O-].[Tl+] | inactive
